Each compound was assayed against Follistatin-related protein 3 (Homo sapiens) (UniProt O95633) (assay: FSTL3 binders on small-molecule microarrays, primary screen, biochemical, small-molecule microarray, 635 nm fluorescence (AID 1105;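 note: score merges emission near 667 nm and signal to noise per printed spot across three slides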)). Details: FSTL3 binding, higher = more signal.
Follistatin-related protein 3 (Homo sapiens), sequence (O95633 whole entry, looked up): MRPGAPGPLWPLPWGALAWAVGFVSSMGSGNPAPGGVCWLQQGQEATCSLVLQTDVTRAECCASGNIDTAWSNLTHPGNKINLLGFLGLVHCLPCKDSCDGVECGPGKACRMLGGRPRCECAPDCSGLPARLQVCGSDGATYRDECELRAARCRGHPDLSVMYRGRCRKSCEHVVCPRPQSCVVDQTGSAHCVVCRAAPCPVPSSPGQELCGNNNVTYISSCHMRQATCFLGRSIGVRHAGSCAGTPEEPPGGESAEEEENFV

Row | SMILES | composite z-score
1 | Cn1c(=O)n2n(c1=O)[C@H]1[C@H](O)[C@@H]3O[C@@H]3C(=O)[C@H]1CC2 | 0.534
2 | C[C@@H]1CC[C@H]2C(=O)O[C@@H](Cc3ccccc3)CN2[C@H]1c1ccc(Br)cc1 | 0.416
3 | CCOC(=O)[C@H](CC(C)C)NC(=O)CCC1CC(OC(=O)NCCc2ccc(F)cc2)CC2(CCCC(COC(=O)NCCc3ccc(Cl)cc3)O2)O1 (some centres not stated) | 0.79
4 | CO[C@H]1COC(=O)[C@H](C)NC(=O)CC=C[C@@H](C)[C@H](OC)COC(=O)[C@@H](OCc2ccccc2)C=C[C@@H]1C | 0.492
5 | C#CCCCON=C1C[C@@H](O)[C@@H](O)[C@@H]2[C@@H]3C(=O)N(c4ccc(F)cc4F)C(=O)[C@@H]3CC[C@H]12 | 0.432
6 | O=C1C[C@@H](O)[C@@H](O)[C@@H]2[C@@H]3C(=O)N(Cc4ccc5c(c4)OCO5)C(=O)[C@@H]3CC[C@H]12 | 0.703

Each compound was assayed against Dickkopf-related protein 1 (Homo sapiens) (UniProt O94907) (assay: DKK1 binders on small-molecule microarrays, primary screen, biochemical, small-molecule microarray, 635 nm fluorescence scan (AID 1106;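 note: score merges emission near 667 nm with signal to noise over three replicate slides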)). Details: DKK1 binding, higher = more signal.
Dickkopf-related protein 1 (Homo sapiens), sequence (O94907 whole entry, looked up): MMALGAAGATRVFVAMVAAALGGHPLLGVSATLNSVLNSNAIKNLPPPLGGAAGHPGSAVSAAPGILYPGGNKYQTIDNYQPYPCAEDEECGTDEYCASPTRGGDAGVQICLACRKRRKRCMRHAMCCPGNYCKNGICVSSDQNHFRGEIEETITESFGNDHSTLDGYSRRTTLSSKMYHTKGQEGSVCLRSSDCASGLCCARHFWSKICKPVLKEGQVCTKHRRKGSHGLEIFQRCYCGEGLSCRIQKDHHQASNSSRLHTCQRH

Row | SMILES | composite z-score
7 | COc1ccc(O[C@H]2C=C[C@@H](c3ccccc3)O[C@@H]2CON=CC[C@@H]2C=C[C@H](OC(C)=O)[C@@H](COC(C)=O)O2)cc1 | 0.105
8 | CO[C@H]1COC(=O)CC=C[C@@H](C)[C@H](NS(=O)(=O)c2ccc(C)cc2)COC(=O)CCC[C@@H]1C | 1.53
9 | CON=CC[C@@H]1C=C[C@H](OC(C)=O)[C@@H](COC(C)=O)O1 | 0.531
10 | C=COC[C@@H]1CN2[C@@H](CC[C@@H](C)[C@@H]2c2ccc(Br)cc2)C(=O)O1 | -0.0521
11 | O=C1[C@H]2[C@H]3[C@H](O)[C@H](O)CC(=NOCc4ccccc4)[C@@H]3CC[C@H]2C(=O)N1Cc1ccc2c(c1)OCO2 | 0.472
12 | COC(=O)NCC=Cc1nc(CCCO)co1 | 0.617
13 | CO[C@H]1COC(=O)CC=C[C@H](C)[C@@H](OC)COC(=O)[C@@H](C)COC(=O)CC=C[C@@H]1C | 1.3
14 | COC(=O)[C@@H]1CC[C@H](C)[C@@H](c2ccc(C)cc2)N1C(=O)c1ccc(C=NOC[C@@H](C)[C@H](OCc2ccccc2)C(C)C)cc1 | 0.414
15 | COC(=O)CC=C[C@@H](C)[C@@H](C=NO[C@@H]1O[C@H](COC(C)=O)[C@@H](OC(C)=O)[C@H](OC(C)=O)[C@H]1OC(C)=O)NS(=O)(=O)c1ccc(C)cc1 | 0.833
16 | CCOC(=O)[C@H](CC(C)C)NC(=O)CCC1CC(OC(=O)NCc2cccc3ccccc23)CC2(CCCC(COC(=O)NCCOc3ccccc3)O2)O1 (some centres not stated) | 0.344
17 | COc1cccc([C@H]2Oc3ccc(OC)cc3C(=NO[C@@H](C)c3cn([C@H](CO)Cc4ccccc4)nn3)[C@@H]2O)c1 | 0.113
18 | COC(=O)CC=C[C@@H](C)[C@@H](C=NOC[C@H]1O[C@H](c2ccccc2)C=C[C@@H]1Oc1ccc(OC)cc1)NS(=O)(=O)c1ccc(C)cc1 | -0.462
19 | C=CC1=C[C@H](O)[C@@H]2O[C@@H]2C12OCCCO2 | -0.137
20 | COC(=O)CC=C[C@@H](C)[C@H](OCc1cccc(-c2ccccc2)c1)C1CCCCC1 | 0.352
21 | CC(C)CON=C1C[C@@H](O)[C@@H](O)[C@@H]2[C@@H]3C(=O)N(Cc4ccc5c(c4)OCO5)C(=O)[C@@H]3CC[C@H]12 | 0.178
22 | COc1ccc(O[C@H]2C=C[C@@H](c3ccccc3)O[C@@H]2CON=C(C)C)cc1 | -0.292
23 | COC(=O)CC=C[C@@H](C)[C@@H](C=NOC(C)CN1CCCc2nc(C)c(C)cc21)OC (some centres not stated) | 0.866
24 | CC(C)(C)N1C(=O)[C@H]2[C@H]3[C@H](O)[C@H](O)CC(=NO[C@@H]4O[C@H](CO)[C@@H](O)[C@H](O)[C@H]4O)[C@H]3CC[C@H]2C1=O | 0.639

Row | SMILES | composite z-score
25 | C#CCCCON=C1C[C@@H](O)[C@@H](O)[C@@H]2[C@@H]3C(=O)N(C(C)(C)C)C(=O)[C@@H]3CC[C@H]12 | -0.996
26 | CCOC(=O)NN=C1C[C@@H](O)[C@@H](O)[C@@H]2[C@@H]3C(=O)N([C@@H](C)c4ccccc4)C(=O)[C@@H]3CC[C@H]12 | 0.309
27 | COC(=O)[C@@H]1CC[C@H](C)[C@@H](c2ccc(C)cc2)N1C(=O)c1ccc(C=NO[C@H](C)c2cn([C@H](CO)Cc3ccccc3)nn2)cc1 | 0.81
28 | CCOC(=O)CCN1C(=O)[C@H]2[C@H]3[C@H](O)[C@H](O)CC(=NNC(=O)OCc4ccccc4)[C@@H]3CC[C@H]2C1=O | 0.516
29 | CC(C)=CCCC(C)=CCON=C1C[C@@H](O)[C@@H](O)[C@@H]2[C@@H]3C(=O)N(c4ccc(F)cc4F)C(=O)[C@@H]3CC[C@@H]12 | 0.926
30 | CCc1cc2c(nc1CC)CCN(CCC(C)=NO[C@H](C)c1cn([C@H](CO)Cc3ccccc3)nn1)C2 | 0.274
31 | COC(=O)[C@H](C)NC(=O)CCC1CC(OC(=O)NCCc2ccc(F)cc2)CC2(CCCC(COC(=O)NCCC(C)C)O2)O1 (some centres not stated) | 0.0468
32 | CCN1C(=O)[C@@H]2[C@H]3C(=CC[C@@H]2C1=O)C1(OCCCO1)[C@H]1O[C@H]1[C@H]3O | 0.739
33 | CCCNC(=O)OC[C@H]1O[C@H](CCON=C(C)CCN2CCc3nc(CC)c(CC)cc3C2)C=C[C@@H]1Oc1ccc(OC)cc1 | 0.192
34 | COc1cccc([C@H]2Oc3ccc(OC)cc3C(=NO[C@H](C)c3cn([C@H](CO)Cc4ccccc4)nn3)[C@@H]2O)c1 | -0.28
35 | Cc1ccc(S(=O)(=O)n2c3ccccc3c3nnc(C(=O)c4ccccc4)nc32)cc1 | 0.563
36 | CCOC(=O)[C@H](Cc1ccccc1)NC(=O)CCC1CC(OC(=O)NCc2ccc3c(c2)OCO3)CC2(CCCC(COC(=O)NCCc3ccccc3OC)O2)O1 (some centres not stated) | 0.759
37 | Cn1c(=O)n2n(c1=O)[C@H]1[C@H](O)[C@@H]3O[C@@H]3C(=O)[C@H]1CC2 | 0.408
38 | C[C@@H]1CC[C@H]2C(=O)O[C@@H](Cc3ccccc3)CN2[C@H]1c1ccc(Br)cc1 | 0.783
39 | CCOC(=O)[C@H](CC(C)C)NC(=O)CCC1CC(OC(=O)NCCc2ccc(F)cc2)CC2(CCCC(COC(=O)NCCc3ccc(Cl)cc3)O2)O1 (some centres not stated) | 0.483
40 | CO[C@H]1COC(=O)[C@H](C)NC(=O)CC=C[C@@H](C)[C@H](OC)COC(=O)[C@@H](OCc2ccccc2)C=C[C@@H]1C | 0.834
41 | C#CCCCON=C1C[C@@H](O)[C@@H](O)[C@@H]2[C@@H]3C(=O)N(c4ccc(F)cc4F)C(=O)[C@@H]3CC[C@H]12 | 0.978
42 | O=C1C[C@@H](O)[C@@H](O)[C@@H]2[C@@H]3C(=O)N(Cc4ccc5c(c4)OCO5)C(=O)[C@@H]3CC[C@H]12 | 0.593

— PubChem BioAssay
